From PubChem
nsP2pro inh = inhibitors of chikungunya virus nsP2 protease; Q8JUX6; FRET peptide cleavage, nsP2pro, fluorescence 1 h; Potency, µM (highest dose often 24.9 µM), for the others: at the highest dose activity change, negative = inhibition, most hits filed as inhibitors; hit rate 1.1% among 31,000; AID 1964107; further: nearly all actives have a fitted effect of over 60% in size
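Purified recombinant nsP2pro (150 nM final) in 10 mM Tris-HCl pH 8.0 with 0.01% Tween 20 was preincubated 15 min at room temperature with compound (7 concentrations, up to 25 uM). FRET peptide 2 substrate (2.5 uM final) was then added; fluorescence was read after 1 h.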
CHIKV nsP2 cell = cell-based CHIKV nsP2 protease inhibition, secondary; shares compounds with nsP2pro inh; cell-based CHIKV nsP2 protease reporter assay; Potency, µM (doses to about 51.1 µM), for inactives: at the highest dose activity change, negative = inhibition, hits mostly inhibitors; hit rate 10% among 450; AID 1964100; further: nearly all actives have a fitted effect of over 70% in size
Target sequence (Q8JUX6 220-798 limits assumed): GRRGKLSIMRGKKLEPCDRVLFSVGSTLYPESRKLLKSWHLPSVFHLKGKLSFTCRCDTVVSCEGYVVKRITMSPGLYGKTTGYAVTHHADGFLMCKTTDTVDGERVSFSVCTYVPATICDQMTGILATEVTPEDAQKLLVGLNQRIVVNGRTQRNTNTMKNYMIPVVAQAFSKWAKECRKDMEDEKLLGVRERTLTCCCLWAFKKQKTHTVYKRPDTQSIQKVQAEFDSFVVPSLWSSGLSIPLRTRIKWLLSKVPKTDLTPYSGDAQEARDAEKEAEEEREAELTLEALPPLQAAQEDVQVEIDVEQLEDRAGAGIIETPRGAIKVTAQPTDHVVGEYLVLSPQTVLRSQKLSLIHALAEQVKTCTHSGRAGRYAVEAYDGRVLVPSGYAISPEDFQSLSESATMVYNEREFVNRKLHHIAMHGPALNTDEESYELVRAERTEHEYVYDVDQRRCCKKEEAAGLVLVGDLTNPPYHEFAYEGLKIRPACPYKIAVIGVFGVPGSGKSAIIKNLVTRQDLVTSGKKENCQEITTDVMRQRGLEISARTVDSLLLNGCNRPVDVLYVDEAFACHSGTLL
NSP2 full ctr = selectivity test for CHIKV nsP2 protease inhibitors: full-length NSP2 | Full-length CHIKV NSP2 protease enzymatic counterscreen | Potency, µM (highest dose often 50.7 µM), for inactives: at the top dose activity change, negative = inhibition, usual class: inhibitors | shares compounds with nsP2pro inh | AID 1964101 | hit rate 39% among 410; further: nearly all actives have a fitted effect of over 65% in size
Furin counter = inhibits human furin in a CHIKV nsP2 protease selectivity counterscreen; shares compounds with nsP2pro inh; Recombinant human furin enzymatic counterscreen, fluorogenic substrate; Potency, µM (highest dose often 50.6 µM), for the others: at the top dose activity change, negative = inhibition, most hits filed as inhibitors; hit rate 6% among 410; AID 1964102
nsP2 NS23 pep = selectivity test for CHIKV nsP2 protease inhibitors: endogenous NS2/3 peptide; shares compounds with nsP2pro inh; Purified CHIKV nsP2 protease, endogenous NS2/3 peptide cleavage; Potency, µM (highest dose often 51 µM), for the others: top-dose activity change, negative = inhibition, usual class: inhibitors; hit rate 34% among 410; further: nearly all actives have a fitted effect of over 55% in size
Papain cs = papain protease inhibition, counterscreen for nsP2pro inhibitors | purified papain protease activity, enzymatic inhibition | shares compounds with nsP2pro inh | Potency, µM (doses to about 51 µM), inactives show top-dose activity change, negative = inhibition, hits mostly inhibitors | hit rate 5% among 410 | AID 1964104
nsP2pro confirm = confirmation of CHIKV nsP2 protease inhibitors | shares compounds with nsP2pro inh | CHIKV nsP2 protease enzymatic activity, qHTS | Potency, µM (highest dose often 25.5 µM), for the others: at the top dose activity change, negative = inhibition, hits mostly inhibitors | hit rate 43% among 410 | AID 1964105; further: nearly all actives have a fitted effect of over 75% in size
HCV NS3 counter = HCV NS3/4A protease inhibition, counterscreen; shares compounds with nsP2pro inh; HCV NS3/4A protease biochemical counterscreen; Potency, µM (series often up to 50.9 µM), hits mostly inhibitors; hit rate 20% among 410; AID 1964106; further: nearly all actives have a fitted effect of over 55% in size
* marks the source's active call; other numbers are inactive results; i = inactive; ? = inconclusive; ! = a repeat was not active; [ ] = remark or other dose. The entries come from a sample that favours hits as a whole. The call rests on the fitted dose curve. On the % scale 0 is the no-effect control and ±100 the full control effect; potency means the concentration at half of the fitted maximal effect.

SMILES	nsP2pro inh	others
CC(C)(C)OC(=O)N[C@@H](Cc1ccc(O[S+](=O)([O-])c2cccc3cnccc23)cc1)C(=O)N1CCN(Cc2ccccc2)CC1	-0.3%
CCN(c1ccccc1)S(=O)(=O)c1ccc(NC(=O)c2nc(S(C)(=O)=O)ncc2Cl)cc1	?	CHIKV nsP2 cell=2.59µM*;NSP2 full ctr=4.11µM*;Furin counter=-6.2%;nsP2 NS23 pep=5.8µM*;Papain cs=-14.6%;nsP2pro confirm=4.49µM*;HCV NS3 counter=i
COC(=O)C[C@H]1C(C)(C)[C@H](OC(C)=O)C2CC3=C4CC(=O)O[C@@H](c5ccoc5)[C@]4(C)CCC3[C@@]1(C)C2=O (some centres undefined)	-2.1%[10 µM]
CCC1OC(=O)C(C)C(OC2CC(C)(OC)C(O)C(C)O2)C(C)C(OC2OC(C)CC(N(C)C)C2O)C(C)(O)CC(C)C2NC(COCCOC)OC(C2C)C1(C)O (centres undefined)	21.0%
O=C(C[C@@H]1C(C(=O)O)=CO[C@@H](O[C@@H]2O[C@H](CO)[C@@H](O)[C@H](O)[C@H]2O)/C1=C\CO)OCCc1ccc(O)cc1	2.8%[10 µM]
O=P(O)(NCCCl)NCCCl	12.0%
Cc1cccc(C(=O)Nc2ccc(N3CCC(N4CCCCC4)CC3)c(C(=O)O)c2)c1	5.01µM*	CHIKV nsP2 cell=11.4%;NSP2 full ctr=4.61µM*;Furin counter=?;nsP2 NS23 pep=14.6µM*;Papain cs=-4.1%;nsP2pro confirm=7.11µM*;HCV NS3 counter=2.59µM*
Cc1ccc(CNc2ncnc3ccc(-c4sc(C)nc4C)cc23)o1	-3.6%
CC1CCN(c2ccc(NC(=O)c3cccc(Cl)c3)cc2C(=O)O)CC1	4.47µM*	CHIKV nsP2 cell=?;NSP2 full ctr=-0.7%;Furin counter=?;nsP2 NS23 pep=0.461µM*;Papain cs=5.2%;nsP2pro confirm=7.11µM*;HCV NS3 counter=3.26µM*
CN(C)C(=O)c1nc(-c2cccc(C(F)(F)F)c2)c2cnccn12	3.2%[39.2 µM]
CCn1c(=O)cc(OCC(=O)NCc2ccccc2OC)c2ccccc21	-7.5%
CC(=O)OC(CSC1CCC(=O)OC(C)CCC(=O)C1)C(=O)O (centres undefined)	?	CHIKV nsP2 cell=5.8%[33.5 µM];NSP2 full ctr=-5.4%[33.5 µM];Furin counter=-4.7%[33.5 µM];nsP2 NS23 pep=-10.8%[33.5 µM];Papain cs=-10.9%[33.5 µM];nsP2pro confirm=?;HCV NS3 counter=?
O=C(NCCc1ccc(O)c(O)c1)c1cc2sccc2n1Cc1ccccc1	i
COCCCNC(=O)c1cnn(-c2ccc(F)cc2F)c1C1CCNCC1	51.7%	CHIKV nsP2 cell=5.4%;NSP2 full ctr=16.3µM*;Furin counter=-5.9%;nsP2 NS23 pep=?;Papain cs=-4.0%;nsP2pro confirm=?;HCV NS3 counter=?
COc1ccc(CNc2nc(-c3ccco3)nn2C(=O)c2ccccc2Cl)cc1	-22.0%
Cc1ccc(NC(=O)Cn2c(=O)n(CCC(=O)NCc3ccc4c(c3)OCO4)c(=O)c3sccc32)c(C)c1	-20.5%
O=C1CCCc2cc(S(=O)(=O)Nc3cnccc3C(=O)Nc3nc(-c4ccccc4)cs3)ccc2N1	i
COc1ccc(-c2ccc(CNc3ccc(N4CCN(C(=O)OC(C)(C)C)CC4)cc3)o2)cc1	i
CCCCc1ccc(NC(C)=O)c(C)c1	-22.3%
Cc1ccc(-c2cc(C(=O)Nc3ccc(S(C)(=O)=O)cc3)c3ccccc3n2)cc1C	i
C[C@@H]1CN(Cc2ccc(F)cc2)CCN1C(=O)COc1ccc(Cl)cc1NC(N)=O	-4.4%
O=C(Nc1ccc(Cl)cc1)N1CCC(c2ccccc2)C1 (centres undefined)	-10.2%
CC(=O)c1ccc(N2CCN(c3ccc(NC(=O)c4cccs4)cc3C(=O)O)CC2)cc1	-28.1%
Cc1ccc(C)n1-c1cccc(-c2nn[nH]n2)c1	i
N#Cc1cccc(-c2c[nH]c3ncnc(N4CCOCC4)c23)c1	7.6%
SMILES	nsP2pro inh	others
c1c2c(cc3c1OCO3)-c1cc3ccc4c(c3c[n+]1CC2)OCO4	?	CHIKV nsP2 cell=-6.1%;NSP2 full ctr=?;Furin counter=4.11µM*;nsP2 NS23 pep=?;Papain cs=-21.8%;nsP2pro confirm=?;HCV NS3 counter=i
CN(C)C1(CNC(=O)c2ccc(OC3CCN(C(=O)C4CC4)CC3)cc2)CCCCC1	?	CHIKV nsP2 cell=-10.1%;NSP2 full ctr=3.5%;Furin counter=-1.5%;nsP2 NS23 pep=?;Papain cs=-2.3%;nsP2pro confirm=16.0%;HCV NS3 counter=i
O=C(c1cc(-c2ccco2)[nH]n1)N1CCC(n2cnc3ccccc32)C1 (centres undefined)	0.708µM*	CHIKV nsP2 cell=?;NSP2 full ctr=7.3µM*;Furin counter=-7.9%;nsP2 NS23 pep=?;Papain cs=-3.1%;nsP2pro confirm=?;HCV NS3 counter=3.26µM*
N#Cc1ccnc(N2C(=O)CC[C@H]2C(=O)N(c2cncc(F)c2)[C@@H](C(=O)NC2CC(F)(F)C2)c2ccccc2Cl)c1	-9.1%
CCOc1ccc(CNC(=O)COc2cc(=O)n(C)c3ccccc23)cc1	?	CHIKV nsP2 cell=2.3%
Cn1nc(C(=O)N2CCCC(CN3CCOCC3)CC2)c2ccccc21 (centres undefined)	-9.2%
O=C1Nc2cc(Cl)ccc2/C1=C\c1cc(Cl)c(O)c(Cl)c1	i
COc1cccc(CNc2ccc(S(=O)(=O)Nc3ccc(-c4ccccc4)cc3)cc2)c1O	-8.7%
Cc1oc(=O)oc1COC(=O)N1CC[C@@H](N2CC/C(=C\C3=C(C(=O)O)N4C(=O)[C@@H](NC(=O)/C(=N/O)c5nsc(N)n5)[C@H]4SC3)C2=O)C1	-2.8%
O=C(O)C(=O)Nc1cccc(-c2nn[nH]n2)c1	?	CHIKV nsP2 cell=0.1%;NSP2 full ctr=?;Furin counter=-7.0%;nsP2 NS23 pep=?;Papain cs=-6.0%;nsP2pro confirm=10µM*;HCV NS3 counter=?
CNCCC(c1cccs1)c1ccc(O)c2ccccc12 (centres undefined)	-12.9%
Cc1ccc(C2(O)CCN(CCCC(=O)c3ccc(F)cc3)CC2)cc1	-10.5%
CC(C)c1cnn2c(NCc3ccccc3-n3cccn3)nc(OC3CCCNC3)nc12 (centres undefined)	5.9%
C[C@]12CCC3[C@@H](CC[C@H]4NC(=O)C=C[C@]34C)[C@@H]1CC[C@@H]2C(=O)Nc1cc(C(F)(F)F)ccc1C(F)(F)F (some centres undefined)	-9.6%
C1=C(c2cnc[nH]2)c2ccsc2CC1	?	CHIKV nsP2 cell=4.5%;NSP2 full ctr=85.0%;Furin counter=?;nsP2 NS23 pep=-12.4%;Papain cs=-1.4%;nsP2pro confirm=40.1%;HCV NS3 counter=i
CCN(CC)C(=O)[C@@H]1CCC[C@@H](NC(=O)c2ccc(OC)cc2)CN(C)C(=O)C1	i
COc1ccc(S(=O)(=O)ON=C2C=C(C)C(=O)C(C)=C2)cc1	?	CHIKV nsP2 cell=2.24µM*;NSP2 full ctr=?;Furin counter=-10.9%;nsP2 NS23 pep=6.51µM*;Papain cs=9.19µM*;nsP2pro confirm=?;HCV NS3 counter=i
Cc1ccc2c(c1)/C(=C\c1cc(Cl)c(O)c(Cl)c1)C(=O)N2	i
